According to PubChem BioAssay (NCI):
The panel holds about 83,000 compounds, 20% with a hit somewhere; the sample as a whole holds those more often.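 For each line, cells grew in 96-well plates with the test compound present at a single concentration for 48 hours.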 Values without a mark were called inactive. Active and inactive are the calls of the source. How the source made its calls: active means growth percent below 10; inactive means the rest.

Assays:
Experiment in all cases: NCI-60 one-dose screen, 48 h (100 = growth as untreated, 0 = no growth, -100 = all killed)
[1] = tested on: HCT-15 colon; conditions: 10 µM unless noted
[2] = tested on: HT29 colon; conditions: 10 µM unless noted
[3] = tested on: SNB-75 CNS; conditions: 10 µM unless noted
[4] = tested on: SNB-19 CNS; conditions: 10 µM unless noted
[5] = tested on: U251 CNS; conditions: 10 µM unless noted
[6] = tested on: PC-3 prostate; conditions: 10 µM unless noted
[7] = tested on: SK-MEL-5 melanoma; conditions: 10 µM unless noted
[8] = tested on: UACC-62 melanoma; conditions: 10 µM unless noted
[9] = tested on: LOX IMVI melanoma; conditions: 10 µM
[10] = tested on: SK-MEL-28 melanoma; conditions: 10 µM unless noted
[11] = tested on: SK-MEL-2 melanoma; conditions: 10 µM unless noted
[12] = tested on: SN12C renal; conditions: 10 µM unless noted
[13] = tested on: UO-31 renal; conditions: 10 µM unless noted
[14] = tested on: TK-10 renal; conditions: 10 µM unless noted
[15] = tested on: ACHN renal; conditions: 10 µM unless noted
[16] = tested on: CAKI-1 renal; conditions: 10 µM unless noted
[17] = tested on: A498 renal; conditions: 10 µM unless noted
[18] = tested on: CCRF-CEM leukemia; conditions: 10 µM unless noted
[19] = tested on: MOLT-4 leukemia; conditions: 10 µM unless noted
[20] = tested on: EKVX NSCLC; conditions: 10 µM unless noted

CC[n+]1ccc(Nc2ccc(NC(=O)c3ccc(Nc4cc[n+](CC)c5ccc([N+](=O)[O-])cc45)cc3)cc2)cc1
growth [1]: 96.2% | growth [2]: 57.1% | growth [3]: 98.4% | growth [4]: 71.6% | growth [5]: 62.5% | growth [6]: 54.2% | growth [7]: 65.7% | growth [8]: 79.4% | growth [9]: 85.7% | growth [10]: 90.3% | growth [11]: 111% | growth [12]: 86% | growth [13]: 91.4% | growth [14]: 152% | growth [15]: 96.9% | growth [16]: 94.2% | growth [17]: 103% | growth [18]: 89.1% | growth [19]: 93.3%

CCCCCCCCCCCCCCCCCC1=NCCCN1CCO
growth [1]: 94% | growth [2]: 101% | growth [3]: 105% | growth [4]: 101% | growth [5]: 98.2% | growth [6]: 95.9% | growth [7]: 103% | growth [8]: 111% | growth [9]: 96.4% | growth [10]: 108% | growth [11]: 111% | growth [12]: 96.8% | growth [13]: 93.4% | growth [14]: 116% | growth [15]: 112% | growth [16]: 105% | growth [18]: 97.4% | growth [19]: 102%

O=C(O)c1cccc2cccc(-c3c4ccc(=O)c(O)c-4oc4c(O)c(O)ccc34)c12
growth [1]: 105% | growth [2]: 103% | growth [3]: 89.6% | growth [4]: 98.1% | growth [5]: 99.5% | growth [6]: 92.3% | growth [7]: 94.6% | growth [8]: 90.6% | growth [9]: 90% | growth [10]: 97.6% | growth [11]: 96.8% | growth [20]: 83.7% | growth [13]: 66.6% | growth [14]: 110% | growth [15]: 92.3% | growth [16]: 90.2% | growth [17]: 104% | growth [18]: 94.7% | growth [19]: 82.2%

CCc1cccc(CC)c1N1C(=O)C=CC1=O
growth [1]: 104% | growth [2]: 113% | growth [3]: 93.8% | growth [4]: 105% | growth [5]: 100% | growth [6]: 110% | growth [7]: 98.1% | growth [8]: 112% | growth [9]: 106% | growth [10]: 119% | growth [11]: 107% | growth [20]: 113% | growth [13]: 90.3% | growth [14]: 104% | growth [15]: 102% | growth [17]: 100% | growth [18]: 17%

N#CC(=C1SCS1)[N+](=O)[O-]
growth [1]: 12.3% | growth [2]: 1.29% (active) | growth [3]: 40.5% | growth [4]: 41.2% | growth [5]: 14.4% | growth [6]: 28.8% | growth [7]: 5.48% (active) | growth [8]: 38.1% | growth [9]: 17% | growth [10]: 37.8% | growth [11]: 19.2% | growth [20]: 63.7% | growth [12]: 28% | growth [13]: 32.3% | growth [14]: 3.93% (active) | growth [17]: 59.3% | growth [18]: 2.01% (active) | growth [19]: 3.81% (active)

Oc1ccc2c(c1)CCc1ccccc1-2
growth [1]: 92.6% | growth [2]: 95% | growth [3]: 56.1% | growth [4]: 102% | growth [5]: 95.9% | growth [6]: 99.2% | growth [7]: 97.8% | growth [8]: 104% | growth [9]: 107% | growth [10]: 105% | growth [11]: 115% | growth [12]: 107% | growth [13]: 90.3% | growth [14]: 100% | growth [15]: 109% | growth [16]: 101% | growth [17]: 68.6% | growth [18]: 97.3%

CCOc1ccc(C(CN2CCOCC2)C(C)=O)cc1OC (stereo not given)
growth [1]: 54.2% | growth [2]: 107% | growth [3]: 85.9% | growth [4]: 103% | growth [5]: 95.9% | growth [6]: 101% | growth [7]: 93.6% | growth [8]: 93.6% | growth [9]: 68.9% | growth [10]: 102% | growth [11]: 111% | growth [20]: 96.2% | growth [13]: 75.4% | growth [14]: 49.8% | growth [15]: 79.6% | growth [16]: -89.9% (active) | growth [17]: 92.2% | growth [18]: 52.7% | growth [19]: 87.2%

CCCCCCCCCCCC[n+]1ccc(CCCCCCCCC)cc1
growth [1]: -48% (active) | growth [2]: -84% (active) | growth [3]: -70% (active) | growth [4]: -74.5% (active) | growth [5]: -94.6% (active) | growth [6]: -51.6% (active) | growth [7]: -96.8% (active) | growth [8]: -76.9% (active) | growth [9]: -94.6% (active) | growth [10]: -70.9% (active) | growth [11]: -48.1% (active) | growth [12]: -70.9% (active) | growth [13]: -19.4% (active) | growth [14]: -31.4% (active) | growth [15]: -80.7% (active) | growth [16]: 23.4% | growth [17]: -25.4% (active) | growth [18]: -34.9% (active)

CCCCCCCCCCCC1=NCCCN1CCCC
growth [1]: 91.7% | growth [2]: 86.1% | growth [3]: 102% | growth [4]: 101% | growth [5]: 100% | growth [6]: 89.1% | growth [7]: 95.8% | growth [8]: 96.7% | growth [9]: 77.1% | growth [10]: 103% | growth [12]: 98.4% | growth [13]: 84.3% | growth [14]: 108% | growth [15]: 104% | growth [18]: 87.4% | growth [19]: 92%

CC(=O)Nc1ccc(C(=O)CCl)cc1
growth [1]: 6.54% (active) | growth [2]: 8.26% (active) | growth [3]: 84.3% | growth [4]: 82.5% | growth [5]: 86.3% | growth [6]: 92.9% | growth [7]: 107% | growth [8]: 81.3% | growth [9]: -53.6% (active) | growth [10]: 69.6% | growth [12]: 90.6% | growth [13]: 54.2% | growth [14]: 43.8% | growth [15]: -58% (active) | growth [16]: 38.6% | growth [17]: 99.8% | growth [18]: -49.9% (active) | growth [19]: 73.6%

CCN(CC)CC(O)CNc1ccc(NCC2CO2)c2c1C(=O)c1ccccc1C2=O (stereo not given)
growth [1]: -38.1% (active) | growth [2]: -42.9% (active) | growth [3]: -66% (active) | growth [4]: 3.77% (active) | growth [5]: -51.8% (active) | growth [6]: -28.4% (active) | growth [7]: -89.8% (active) | growth [8]: -73.5% (active) | growth [9]: -54.1% (active) | growth [11]: -46.5% (active) | growth [20]: 23.5% | growth [12]: -15.9% (active) | growth [13]: -40.6% (active) | growth [14]: -27% (active) | growth [15]: -55.1% (active) | growth [16]: -32% (active) | growth [17]: 81.6% | growth [18]: -29.9% (active) | growth [19]: -23.1% (active)

NC(=S)N/N=C\c1nccc2c(N)cccc12
growth [1]: 29.6% | growth [2]: 37.9% | growth [3]: 13.6% | growth [4]: 30.1% | growth [5]: 17.8% | growth [6]: 46.6% | growth [7]: 10.8% | growth [8]: -29% (active) | growth [9]: 5.29% (active) | growth [11]: 39.3% | growth [20]: 34.5% | growth [12]: 8.66% (active) | growth [13]: -8.44% (active) | growth [14]: 48% | growth [15]: -7.84% (active) | growth [16]: -23.9% (active) | growth [17]: 12.2% | growth [18]: 8.4% (active)

CC(C)(C)CC(C)(C)c1ccc(OCCOCCSC(=N)N)cc1
growth [1]: 0.972% (active) | growth [2]: -7.31% (active) | growth [3]: 74.8% | growth [4]: 73.6% | growth [5]: 35.9% | growth [6]: 42.6% | growth [7]: -70.2% (active) | growth [8]: 75.7% | growth [9]: -81% (active) | growth [10]: -57.1% (active) | growth [12]: 55% | growth [13]: 53.2% | growth [14]: 78% | growth [15]: 33.5% | growth [16]: 65.3% | growth [17]: 75.3% | growth [18]: 0.0306% (active)

CN(C)c1ccc(/C=C/c2sc3ccc4ccccc4c3[n+]2C)cc1
growth [1]: 0.902% (active) | growth [2]: -100% (active) | growth [3]: -95.6% (active) | growth [4]: -32.5% (active) | growth [5]: -51.2% (active) | growth [6]: -38% (active) | growth [7]: -100% (active) | growth [8]: -75% (active) | growth [9]: -35.3% (active) | growth [10]: -56.6% (active) | growth [20]: -13.6% (active) | growth [12]: -54.3% (active) | growth [13]: 15.9% | growth [14]: -42.1% (active) | growth [15]: -49.3% (active) | growth [16]: -10.9% (active) | growth [17]: -20.8% (active) | growth [18]: -8.92% (active) | growth [19]: -26.7% (active)

COc1ccc(C(OCC2OC(n3ccc(NC(=O)c4ccccc4)nc3=O)C(O)C2O)(c2ccccc2)c2ccccc2)cc1 (stereo not given)
growth [1]: 20.6% | growth [2]: 8.51% (active) | growth [3]: 34.1% | growth [4]: 54.7% | growth [5]: 33.1% | growth [6]: 22.9% | growth [7]: 24.2% | growth [8]: 43.9% | growth [9]: 46.6% | growth [10]: 55.9% | growth [20]: 38.4% | growth [12]: -38.2% (active) | growth [13]: 22.7% | growth [14]: 81.5% | growth [15]: 47.3% | growth [16]: 55% | growth [17]: 52.8% | growth [18]: 47.1% | growth [19]: 3.18% (active)

O=C1C=CC(=O)N1c1cccc2c1CCCC2
growth [1]: 98.4% | growth [2]: 102% | growth [3]: 85.9% | growth [4]: 92.6% | growth [5]: 98.2% | growth [6]: 98.9% | growth [7]: 102% | growth [8]: 99.3% | growth [9]: 107% | growth [10]: 99.1% | growth [12]: 97.2% | growth [13]: 87.9% | growth [14]: 102% | growth [15]: 79.3% | growth [16]: 82.3% | growth [17]: 96.2% | growth [18]: 9.65% (active) | growth [19]: 74.2%

CC(=O)OC1CC2CCC1(C)C2(C)C (stereo not given)
growth [1]: 98.9% | growth [2]: 96% | growth [3]: 93.5% | growth [4]: 103% | growth [5]: 103% | growth [6]: 93.2% | growth [7]: 106% | growth [8]: 92.6% | growth [9]: 101% | growth [10]: 105% | growth [20]: 102% | growth [12]: 98.6% | growth [13]: 87.3% | growth [14]: 106% | growth [16]: 92.6% | growth [17]: 108% | growth [18]: -45% (active)

O=C(c1ccccc1)C(Br)[N+](=O)[O-] (stereo not given)
growth [1]: 78.1% | growth [2]: 90.5% | growth [3]: 86.3% | growth [4]: 102% | growth [5]: 84.2% | growth [6]: 89.4% | growth [7]: 102% | growth [8]: 89.8% | growth [9]: 80.5% | growth [10]: 106% | growth [20]: 96.5% | growth [12]: 103% | growth [13]: 80.8% | growth [14]: 106% | growth [15]: 86.8% | growth [16]: 93% | growth [17]: 101% | growth [18]: 24.8%
